PubChem BioAssay (EPA / NIEHS)
The source made the active and inactive calls. How the source made its calls: active means hit-call score of the fitted dose curve at least 0.9, where 1 is the maximum; inactive means score below 0.9.

Assay: ATG_MRE_CIS: Attagene CIS-FACTORIAL HepG2 Assay for human Metal Responsive Element (MRE) (AID 2282954)
Details: HepG2 MRE cis-reporter transcription, Attagene multiplex; actives raise or lower the signal
Procedure: ATG_CIS is a cell-based, multiplexed-readout assay that uses HepG2, a human liver cell line, with measurements taken at 24 hours after chemical dosing in a 24-well plate.ATG_MRE_CIS is one of 52 assay component(s) measured or calculated from the ATG_CIS assay. It is designed to make measurements of mRNA induction, a form of inducible reporter, as detected with fluorescence intensity signals by Reverse transcription polymerase chain reaction (RT-PCR) and Capillary electrophoresis technology.Data from the assay component ATG_MRE_CIS was analyzed into 1 assay endpoint. This assay endpoint, ATG_MRE_CIS, was analyzed with bidirectional fitting relative to DMSO as the negative control and baseline of activity. Using a type of inducible reporter, measures of mRNA for gain or loss-of-signal activity can be used to understand the reporter gene at the transcription factor-level as they relate to the gene MTF1. Furthermore, this assay endpoint can be referred to as a primary readout, because this assay has produced multiple assay endpoints where this one serves a reporter gene function. To generalize the intended target to other relatable targets, this assay endpoint is annotated to the dna binding intended target family, where the subfamily is zinc finger.
Human liver HepG2 cells are transiently transfected with multiple reporter transcription units (MRTUs) in 6-well plates using FuGene 6 reagent (Roche; 3 ml FuGene/1 mg DNA). The MRTU constructs are regulated by a cis-regulating element (promoter). […] A major difference between the CIS and TRANS system is that in CIS activities of endogenous TFs are measured, whereas the TRANS assay evaluates changes in activities of exogenous, chimeric NR-Gal4 proteins. […] At the end of 24 hour incubation, total RNA was isolated using TriZol reagent (Invitrogen). The isolated RNA is then reverse-transcribed using oligo(dT) primer and Mo-MLV reverse transcriptase (Invitrogen) with DNAse I (Ambion) treatment for 30 min. The one-tenth of the produced cDNA was amplified by PCR using Taq DNA polymerase (Invitrogen) and two reporter sequence-specific primers. The PCR products were fluorescently labeled by primer extension with 6-arboxyfluorescein (6-FAM) 5'-labeled reporter sequence-specific primer (2 min at 95 C, 20 s at 68 C and 10 min at 72 C) and these products were digested with 5U of HpaI (New England Biolabs) for 2h at 37 C. The fragments were purified using Qiaquick PCR columns (Qiagen), analyzed on an ABI 3130xL genetic analyzer (Applied Biosystems) with peak positions identified by using a set of X-rhodamine (ROX)-labeled MapMarker1000 molecular weight standards (BioVentures). The raw capillary electrophoresis data was processed using Attagraph software (Attagene).
For C=CC(C)(CCC=C(C)C)OC(=O)c1ccccc1 (stereo not given), the AC50 was 177 µM (active).
In the case of Clc1ccc(Sc2cc(Cl)c(Cl)cc2Cl)cc1, the outcome is reported as “inactive”.
With CCC(C)(CCC(C)C)C(=O)O (stereo not given) the outcome was “inactive”.
For CCCCCCC1CCCC(=O)O1 (stereo not given), the outcome was “inactive”.
With CN(C)CCC(c1ccc(Cl)cc1)c1ccccn1 (stereo not given) the outcome was “inactive”.
In the case of Cc1ccccc1S(=O)(=O)O, the outcome is reported as “inactive”.
In the case of O=C1NC(=O)C2CC=CCC12 (stereo not given), the outcome is reported as “inactive”.
In the case of CCO[Si](CCCN)(OCC)OCC, the outcome is reported as “inactive”.
In the case of CCCCNC(N)=O, the outcome is reported as “inactive”.
With CC(=O)OC(C)(C)Cc1ccccc1 the outcome was “inactive”.
In the case of O=C(O)c1cc(Cl)cc(Cl)c1O, the outcome is reported as “inactive”.
In the case of CCCC(=O)OC, the outcome is reported as “inactive”.
In the case of O=C1NC(=O)[C@@H]2CC=CC[C@H]12, the outcome is reported as “inactive”.
For CN(C)Cc1cc(C(C)(C)C)c(O)c(C(C)(C)C)c1, the outcome was “inactive”.
In the case of c1cc(N(CC2CO2)CC2CO2)ccc1Cc1ccc(N(CC2CO2)CC2CO2)cc1 (stereo not given), the AC50 is reported as 21.3 µM (active).
With OCCN(CCO)c1cccc(Cl)c1 the outcome was “inactive”.
For CCC(C)=NO, the outcome was “inactive”.
With CC(C)CC(=O)CC(C)CC(C)C (stereo not given) the outcome was “inactive”.
With F[B-](F)(F)F the outcome was “inactive”.
In the case of CN(C)CCCN1c2ccccc2CCc2ccc(Cl)cc21, the outcome is reported as “inactive”.
For COc1ccccc1OCC(O)CO (stereo not given), the outcome was “inactive”.
For CC[N+](CC)(CC(=O)Nc1c(C)cccc1C)Cc1ccccc1 (tested in a mixture with another compound), the outcome was “inactive”.
With N#CCN(CC#N)CCN(CC#N)CC#N the outcome was “inactive”.
For Clc1ccccn1, the outcome was “inactive”.
With CO[Si](CCCNCCN)(OC)OC the outcome was “inactive”.
In the case of C=C(C)C(=O)OCC1CCCO1 (stereo not given), the outcome is reported as “inactive”.
With Cc1cccnc1 the outcome was “inactive”.
With CCOC(=O)CC(=O)OCC the outcome was “inactive”.
In the case of Sc1nc2ccccc2s1, the outcome is reported as “inactive”.
In the case of CCCc1c(OCCCCc2nn[nH]n2)ccc(C(C)=O)c1O, the AC50 is reported as 128 µM (active).
In the case of COC(=O)[C@]1(C)CCC[C@@]2(C)[C@H]1CC=C1C=C(C(C)C)CC[C@@H]12, the AC50 is reported as 66.1 µM (active).
For C=CCOC(=O)C(=C)C, the outcome was “inactive”.
For OCCc1ccccn1, the outcome was “inactive”.
In the case of O=C(Oc1ccccc1)c1ccccc1, the outcome is reported as “inactive”.
In the case of CCCCCCOC(=O)CCCCCCCC(=O)OCCCCCC, the outcome is reported as “inactive”.
For c1ccc(CNc2ncnc3nc[nH]c23)cc1, the outcome was “inactive”.
In the case of OCCOCCOCCOCCOCCO, the outcome is reported as “inactive”.
For O=C(O)c1ccccc1C(=O)O, the outcome was “inactive”.
In the case of CCCCCCCCCCCCCC, the outcome is reported as “inactive”.
For NC(=O)c1ccc(N)cc1, the outcome was “inactive”.
